# According to PubChem BioAssay AID1347120 (National Center for Advancing Translational Sciences (NCATS), 2019):
# Hit rate of the full screen: of about 390,000 compounds, about 930 (0.24%) were called active. Another 5% or so got no clear call; they are omitted. For the sample, actives were picked, then their nearest neighbours and some compounds at random. Values without a mark were called inactive. Calls follow the shape of the dose curve; as a rule, active = well fitted activation curve with a large enough effect; inconclusive = small, poorly fitted or top-dose-only effect; inactive = no such curve, though single readings can be large or run the other way.
# Test: qHTS for Suppressors of FUS Proteinopathy: Primary screen using FUS-linked yeast assay; also: nearly all actives have a fitted effect of over 55% in size;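 as to growth rescue (activation): plate controls were DMSO vehicle for no effect and reference control for full effect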
# Conditions: S. cerevisiae FUS-expressing, OD600, 24 h; Potency: growth rescue; series mostly up to 76.6 µM; growth rescue (activation): at the top concentration
# Text: Several widespread neurodegenerative diseases, including Alzheimer disease, Huntington disease, Frontotemporal Lobar Degeneration (FTLD) and Amyotrophic Lateral Sclerosis (ALS), share a common pathological feature, namely accumulation of specific protein aggregates in diseased tissue. These diseases which is associated with protein misfolding (proteinopathies) have become increasingly problematic as the population ages and life expectancies are extended. Most proteinopathies are currently incurable, a situation confounded by the fact that the basis of neurodegeneration is generally poorly understood. There exists urgent and significant need to find therapeutics that can inhibit the toxicity associated with protein aggregation. A novel approach to understand the underlying mechanisms of neurodegenerative diseases has recently emerged in which the disease conditions are modeled in the yeast (Saccharomyces cerevisiae), a tractable eukaryotic organism with conserved protein quality control mechanisms. Yeast offers quick and reliable genetic manipulations and can be easily tailored to high-throughput screening (HTS).
# For this project, a yeast model of the FUS proteinopathies (a spectrum of neurodegenerative diseases that include ALS and a subtype of FTLD) was generated and employed. The cytoplasmic accumulation of the DNA/RNA-binding protein FUS (also known as TLS) is causative to both familial and sporadic forms of ALS and FTLD. This yeast model recapitulates neuronal pathology by showing severe cytotoxicity associated with cytoplasmic accumulation of FUS aggregates and a specific interaction between FUS and TDP-43, another ALS-associated protein. […] Specifically, the cellular accumulation of misfolded FUS that disrupts RNA homeostasis in both yeast and higher eukaryotes. This model was validated to be suitable for quantitative HTS (qHTS) use for finding genetic or chemical factors that restore growth. […] Identified compounds that inhibits FUS-yeast toxicity is flagged, re-acquired, and validated for further investigation and optimization.
# NIH Chemical Genomics Center [NCGC]
# NIH Molecular Libraries Probe Production Centers Network [MLPCN]
# Assay Submitter (PI): Frank Shewmaker PhD, Uniformed Services University of the Health Sciences
# Compound CP55940 was used as the positive control. Column 1 was treated with CP55940 titration from 92uM (final concentration, 1:2 dilution), while Column 2 was treated with top dose 92uM. Columns 3 and 4 were treated with DMSO only as negative control to assess background and noise signal.
# Four hundred fifty microliter of cultured yeast (in 20mL rich medium) provided by Dr. Shewmaker lab was incubated at 30C at 99% humidity for 3hr. The culture was then spun down at 4000rpm for 5min and the cell pellet was resuspended in 2mL of Sdmin Media + ALU(330) + 2.5% Raffinose. One hundred microliter of the suspension was added to 900uL of water and OD of the solution was obtained. Twenty mL of responding medium (provided by Shewmaker lab) + 2.5% raffinose was added to ensure cell density of 0.1; the solution was incubated overnight. Working cell solution (FUS-yeast in Sdmi + Sdmi + 1X ALU + 2% galactose media) was prepared (final OD at 0.005) and 3uL was dispensed in a 1536-well Aurora high based clear bottom assay plates. Controls and library compounds (at various final concentrations from 40uM to 0.32uM) were added using a 1536-well pin array using the Kalypsys pin-tool. The plates were then incubated for 24hrs in a cell-culture incubator (30C; 99% humidity). Absorbance at 600nm was then read using the PerkinElmer ViewLux plate reader.
# Potency is read from the fitted curve at half-maximal effect.
Compound,growth rescue (activation) [%],Potency
COc1cccc(CNC(=O)CSc2c3c(nc4cc(Cl)ccc24)CCCC3)c1,-8.26,–
C#CCOCCOCCOCCNc1nc(N2CCN(C(=O)[C@H](CCC(=O)O)n3cc(C(N)CO)nn3)CC2)nc(N2CCN(C(=O)[C@H](Cc3ccc(O)cc3)n3cc(C(N)[C@H](C)CC)nn3)CC2)n1 (stereo not given in full),11.9,–
CCCCCN(C(=O)CCC(=O)OCC(=O)NC1CCC(C)CC1)c1c(N)n(CCCC)c(=O)[nH]c1=O (stereo not given),–,31.6 µM (active)
C#CCOCCOCCOCCNc1nc(N2CCN(C(=O)C([C@@H](C)CC)n3cc(C(N)COC(=O)C(F)(F)F)nn3)CC2)nc(N2CCN(C(=O)[C@H](CCCCN)n3cc(C(N)CC(C)C)nn3)CC2)n1 (stereo not given in full),29.1,–
Cc1ccc(Cl)cc1-n1ncc2c(N3CCC(C(N)=O)CC3)ncnc21,-6.61,–
COc1ccc(NC(=O)C2=CC(c3ccc(OC)c(OC)c3)=NS(=O)(=O)N2C)cc1,–,31.6 µM (active)
Cc1ccc(-c2csc(C(C#N)=C(O)CN3CCN(C(=O)c4ccco4)CC3)n2)cc1,–,28.2 µM (active)
CCOc1cccc2sc(N3CCN(C(=O)C4CC4)CC3)nc12,4.39,–
COc1cccc(-n2c(=O)c3c(C)c(C(=O)N(C)C)sc3n(Cc3cccc(C)c3)c2=O)c1,17.2,–
Cc1cc(N2C(=O)C(=O)/C(=C(/O)c3ccc(Cl)cc3)C2c2cccc(Br)c2)no1 (stereo not given),18.5,–
O=C(Nc1c(C(=O)N2CCN(c3ccc(F)cc3)CC2)oc2ccccc12)c1ccco1,38.7,–
CC(=O)c1cccc(Nc2ccc3cc(S(=O)(=O)N4CCC(C)CC4)ccc3n2)c1,-8.08,–
COC(=O)CN1C(=O)CSc2ccc(S(=O)(=O)Nc3cc(C)ccc3C)cc21,23,–
CCc1ccc(NC(=O)CCCc2nnc3n(CCCOC)c(=O)c4sccc4n23)cc1,7.44,–
CCN1CCN(CCCNC(=O)c2ccc3c(c2)sc2nc(-c4ccc(OC)cc4)cn23)CC1,17.2,–
Cc1ccc(Cl)cc1NC(=O)CCC(=O)N1CC(C)Sc2ccccc21 (stereo not given),43.6,–
Cc1ccc2[nH]c(=O)c(CN(CCCN(C)C)C(=O)Nc3cccc(Cl)c3)cc2c1,19.3,–
CCOc1ccc(N=Cc2c(O)n(-c3cccc(C)n3)c(=O)c3ccccc23)cc1,–,8.91 µM (active)
CCN(CCCNC(=O)c1cc2c(=O)n(CC)c3ccccc3c2s1)Cc1ccccc1,6.37,–
CN1C(=O)c2[nH]nc(-c3ccc(F)cc3)c2C1c1ccccn1 (stereo not given),-19.3,–
COc1cccc(OC)c1OCCN1CCN(C(=O)c2ccco2)CC1,-15.5,–
Cc1cccc(NC(=O)c2ccc(F)c(S(=O)(=O)N(C)C3CCCCC3)c2)c1,35.4,–
COc1ccc(S(=O)(=O)N(C)C[C@H]2Oc3c(NC(=O)Nc4ccc5c(c4)OCO5)cccc3C(=O)N([C@H](C)CO)C[C@@H]2C)cc1,–,25.1 µM (active)

Compound,growth rescue (activation) [%],Potency
Cc1nc(SCCOc2ccc(Cl)cc2)[nH]c(=O)c1Cc1ccccc1,-21,–
Cc1cccc(CSc2nc3ccncc3n2CC(=O)N(C)C2CCCCC2)c1,11.2,–
CC(C)Cn1c(CN(Cc2ccccc2)Cc2ccccc2)nc2c1c(=O)n(C)c(=O)n2C,–,31.6 µM (active)
COC(=O)[C@]12C[C@H](CC(=O)NCCc3ccccc3OC)C(=O)N(Cc3ccco3)C1=C[C@H](C(C)C)O[C@@H]2C1CC1,40.9,–
CCN(CC)S(=O)(=O)c1ccc2c(c1)N(CC(=O)NCC(C)c1ccccc1)C(=O)CO2 (stereo not given),14.3,–
O=C1CCC/C=C\C[C@@H](CC(=O)N(CCO)Cc2ccccc2)C(=O)NCCO1,-10.1,–
CCOc1ccc(NC(=O)c2c(NC(=O)Cc3ccccc3)sc3c2CCCCC3)cc1,18.3,–
CC(C)(C)OC(=O)C[C@@H]1C/C=C\C[C@@H](CC(=O)N[C@H](CO)Cc2ccccc2)C(=O)NCCOC1=O,13.5,–
CC(=O)N1CCCc2cc(S(=O)(=O)N3CCC(C(=O)NCc4ccc(F)cc4)CC3)ccc21,2.3,–
COc1ccc(CC(=O)NCCc2sc3nc(-c4ccc(OC)cc4)nn3c2C)cc1,-0.404,–
CC(C)(C)c1ccc(S(=O)(=O)Nc2ccc(O)c(Sc3nc4ccccc4s3)c2)cc1,9.07,–
CCc1cc2c(cc3c(=O)n(CC(=O)NCCc4ccc(OC)c(OC)c4)ncn32)s1,0.833,–
Cc1cc(NC(=O)C2CCC(CNS(=O)(=O)c3ccc(Br)s3)CC2)ccc1Br (stereo not given),-10.7,–
COc1ccccc1-c1cc(C(F)(F)F)nc(S(=O)(=O)CCCC(=O)Nc2ccc(F)cc2F)n1,18.6,–
CC(C)(C)OC(=O)C[C@@H]1C/C=C\C[C@@H](CC(=O)N[C@H](CO)Cc2ccccc2)C(=O)NC[C@@H](c2ccccc2)OC1=O,25.1,–
CC(NC(=O)c1cc(Sc2ccc(F)cc2F)nc2ccccc12)c1ccccc1 (stereo not given),23.4,–
CCOc1cc(C2C(C(=O)c3ccco3)=C(O)C(=O)N2Cc2ccccc2)ccc1O (stereo not given),11,–
O=C(CNC(=O)Cc1ccccc1)NCC(=O)OCC(=O)c1ccccc1Cl,22.9,–
Cc1ccc(CNC(=O)CSC2=Nc3ccccc3C3=NC(C)C(=O)N23)cc1 (stereo not given),17.6,–
COc1ccc(C2C(=O)N(C3CCCCCC3)CC(=O)N2CCc2ccc(Cl)cc2)cc1OC (stereo not given),21.5,–
COC(=O)[C@]12C[C@H](CC(=O)N3CCOCC3)C(=O)N(Cc3ccc(Cl)cc3Cl)C1=C[C@H](COCc1ccccc1)O[C@@H]2C,10.6,–
CSc1ncc(Cl)c(C(=O)Nc2ccc(S(=O)(=O)N3CCCC(C)C3)cc2)n1 (stereo not given),2.88,–
